High-throughput results deposited in PubChem by National Center for Advancing Translational Sciences (NCATS).
A selection: hits, their analogues and other compounds. The true share with any hit is near 9.3%.
ELG1 genotoxic = genotoxicity induction in ELG1-luciferase HEK293T cells; HEK293T ELG1-luciferase reporter, luminescence, 16 h; Potency, µM (titrated, usually from 46 µM), usual class: activators; hit rate 1.3% among 330,000; further: nearly all actives have a fitted effect of over 60% in size
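Cells (2,000/well) expressing the ELG1-luciferase fusion are dosed by pin tool and kept 16 hr at 37 °C, 5% CO2. Signal comes from ONE-Glo luciferase reagent after 30 min at room temperature.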
SMN2 splice enh = enhancers of SMN2 splice variant expression; HEK293 SMN2-luciferase splicing reporter, luminescence, 30-36 h; Potency, µM (top dose mostly 46.1 µM), actives largely listed as activators; hit rate 2.8% among 210,000; AID 1458; further: nearly all actives have a fitted effect of over 55% in size
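HEK293 cells carry an SMN2 minigene-luciferase reporter in which exon 7 inclusion puts luciferase in frame. Cells were seeded at 2000 cells/well, attached for 10-12 hours, then exposed to compounds for 30-36 hours at 37C before ONE-Glo luminescence.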
FLuc modulator = firefly luciferase modulation, counter-screen for miR-21 project; P08659; purified FLuc, Km substrates, luminescence inhibition; Potency, µM (doses to about 57.5 µM), actives largely listed as inhibitors; hit rate 6.9% among 360,000; AID 588342; further: nearly all actives have a fitted effect of over 55% in size
Target sequence (P08659 whole entry, looked up): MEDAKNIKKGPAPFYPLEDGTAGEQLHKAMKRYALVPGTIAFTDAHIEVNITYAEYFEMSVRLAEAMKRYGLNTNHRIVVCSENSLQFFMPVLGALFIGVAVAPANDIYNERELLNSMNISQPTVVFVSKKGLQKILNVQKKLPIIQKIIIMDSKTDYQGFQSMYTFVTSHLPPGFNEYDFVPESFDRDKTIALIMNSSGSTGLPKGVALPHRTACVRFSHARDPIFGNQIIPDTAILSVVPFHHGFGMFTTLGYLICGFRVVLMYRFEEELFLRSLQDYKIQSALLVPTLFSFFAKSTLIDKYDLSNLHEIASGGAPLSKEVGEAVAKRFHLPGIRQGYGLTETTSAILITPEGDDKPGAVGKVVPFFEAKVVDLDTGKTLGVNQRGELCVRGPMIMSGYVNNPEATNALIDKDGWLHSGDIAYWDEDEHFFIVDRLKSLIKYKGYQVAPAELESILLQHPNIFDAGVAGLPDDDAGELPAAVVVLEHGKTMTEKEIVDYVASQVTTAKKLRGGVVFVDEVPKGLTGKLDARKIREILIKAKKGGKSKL
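Purified P. pyralis luciferase (10nM final) with 10uM D-luciferin and 10uM ATP (Km levels) in 50mM Tris acetate pH 7.5, 10mM Mg acetate, 0.01% Tween-20, 0.05% BSA; qHTS 6-point titration, ~60 µM downward; luminescence read.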
Rab9 prom act = activators of Rab9 promoter; Huh7 Rab9 promoter-luciferase reporter, luminescence, 24 h; hit rate 2.8% among 320,000; Potency, µM (top dose mostly 9.22 µM), hits mostly activators; further: nearly all actives have a fitted effect of over 60% in size
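Steps: seed 1500 Huh7 Rab9-luc cells per well, rest 2 h at 37 °C; add compound in DMSO; incubate 24 h; add luciferase reagent, 10 min ambient; read luminescence.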
NPC1 promoter act = activates the NPC1 promoter. Huh7 NPC1 promoter luciferase reporter, 24 h. Potency, µM (series often up to 9.22 µM), actives largely listed as activators. hit rate 2.4% among 320,000. AID 485313; further: nearly all actives have a fitted effect of over 60% in size
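Quantitative HTS used a cell-based reporter: Huh7 cells stably bearing the NPC1 promoter upstream of luciferase were treated with compounds for 24 h, and promoter activation was read as luminescence.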
ELG1 repair inh = blocks ELG1-dependent DNA repair in HEK293T cells | hit rate 2.3% among 330,000 | AID 504467 | Potency, µM (titrated, usually from 46.1 µM), usual class: inhibitors | HEK293T ELG1-luciferase reporter, luminescence, 16 h; DNA damage induced by 5-fluorouridine; further: nearly all actives have a fitted effect of over 55% in size
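DMSO vehicle served as the neutral condition. Each well held 2,000 cells given 5-fluorouridine plus compound; after 16 hr at 37 °C/5% CO2, ONE-Glo was added and luciferase measured 30 min later.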
Numbers stand for hits; n = inactive; u = inconclusive; x = not tested or not shown; [ ] = remark or other dose. The call rests on the fitted dose curve; in most records, active means well fitted curve in the direction sought with a large enough effect; inconclusive means small, poorly fitted or top-dose-only effect, or another doubt; inactive means no such curve, though single readings can be large; an effect the other way counts as inactive or inconclusive.

SMILES	ELG1 genotoxic	SMN2 splice enh	FLuc modulator	Rab9 prom act	NPC1 promoter act	ELG1 repair inh
CCOC(=O)c1sc(NC(=O)c2ccc3nc[nH]c3c2)nc1C	u	x	5.4µM	n	n	u
Cc1cc(-c2csc(NC(=O)C3=COCCO3)n2)c(C)n1C	n	x	n	n	n	n
CN1C(=O)/C(=C/c2cccc([N+](=O)[O-])c2)C(=O)N1c1ccccc1	u	x	15µM	n	n	u
O=C(Cc1ccccc1[N+](=O)[O-])Nc1nccs1	n	x	n	n	n	n
Cc1ccc(CN(Cc2cccn2-c2nnc(N3CCCC3=O)s2)C(=O)Nc2ccccc2C(F)(F)F)cc1	x	n	n	x	x	x
CC(Oc1ccc(Cl)cc1Cl)c1nc(-c2ccc(NC(=O)c3ccco3)cc2)no1 (stereo unspecified)	u	n	15µM	u	n	u
Cc1ccc(NC(=O)COC(=O)C2CC3CCCC(C2)C3=O)c([N+](=O)[O-])c1 (stereo unspecified)	n	x	n	n	n	n
Cn1c(=S)oc2ccccc21	n	x	n	n	n	n
COc1ccc(-c2csc(NC(=O)COC(=O)c3ccco3)n2)cc1	u	12.6µM	u	3.16µM	3.98µM	u
CC(=O)/C=C(\C)Nc1ccc(-c2cnc(-c3ccccc3)o2)cc1	2µM	3.98µM	1.9µM	0.447µM	1µM	u
COc1ccc(NC(=O)CN2CCCCC2)c([N+](=O)[O-])c1	n	n	u	n	n	u
N#CCSc1ccccc1NC(=O)CN1C(=O)C2CC=CCC2C1=O (stereo unspecified)	n	x	n	n	n	n
CC1CCCN(C(=O)CNC(=O)c2sc3ccccc3c2Cl)C1 (stereo unspecified)	u	x	15µM	2.5µM	u	u
CCC(=O)NC(c1ccccc1OC)c1ccc2cccnc2c1O (stereo unspecified)	n	n	n	n	n	4.1µM
CN=C1NN=C(c2cc(C)n(-c3ccc(Cl)cc3)c2C)CS1	u	n	4.78µM	2.51µM	3.98µM	u
Cn1c(N)c(C(=O)CSc2nnc(Cc3cccs3)n2C2CC2)c(=O)n(C)c1=O	n	x	n	n	n	n
O=C(COc1ccc2ccccc2c1)Nc1ccccc1C(=O)O	n	x	17µM	n	n	u
COC(=O)c1onc(C(=O)c2ccccc2)c1C(=O)OC	n	n	n	n	n	n
COC(=O)[C@H](Cc1ccccc1)NC(=O)c1ccc2ccccc2n1	n	x	6.75µM	n	n	u
COc1ccc(CC(=O)Nc2ccc(-c3nnc(-c4ccccc4)o3)cc2)cc1OC	n	n	n	n	n	u
O=C(N/N=C/c1ccco1)c1cc(C2CC2)nc2ccccc12	n	n	n	n	n	n
Cc1ccc[n+](CC(=O)c2ccc(Br)cc2)c1	n	x	n	n	n	n
COc1cc2nc(Nc3ccc(C)c(C)c3)nc(N)c2cc1OC	n	n	u	n	n	n
Clc1ccccc1CN1CCN(/N=C/C=C/c2ccco2)CC1	n	x	23.9µM	u	n	u
c1ccc(C2=Nn3c(nnc3-c3n[nH]c4c3CCC4)SC2)cc1	23µM	u	n	n	n	u
SMILES	ELG1 genotoxic	SMN2 splice enh	FLuc modulator	Rab9 prom act	NPC1 promoter act	ELG1 repair inh
O=C(CNC(=O)c1ccc(Cl)cc1Cl)NCc1ccccn1	n	x	n	n	n	n
CCN(CC)C(=O)Cn1cc(SCC(=O)Nc2ccccc2F)c2ccccc21	x	x	n	x	x	x
C/C(=N\Nc1cccc(C(=O)O)c1)c1ccc(Cl)s1	u	x	11µM	2.8µM	3.2µM	u
CSc1nc2ccc(NC(=O)c3ccc(F)c(F)c3)cc2s1	u	16µM	u	u	u	u
Cc1nn(CC(O)Cn2cnc3c2c(=O)n(C)c(=O)n3C)c(C)c1Br (stereo unspecified)	n	n	n	n	n	n
COC(=O)/C(C#N)=C/c1c(N2CCCCCC2)nc2ccccn2c1=O	n	x	n	n	n	n
COc1ccccc1NC(=S)NC(=O)CC(C)C	n	n	15.1µM	n	n	n
Cc1ccc(SCCN2CCC(C)CCC2=O)cc1 (stereo unspecified)	u	x	19µM	u	4µM	u
CCOC(=O)C1CCCN(C(=O)c2cc(-c3ccccc3)on2)C1 (stereo unspecified)	u	22µM	n	4µM	u	u
Cc1ccc(C(=O)c2ccccc2C(=O)OCC(=O)NCCc2ccc(Cl)cc2Cl)cc1	n	n	n	n	n	n
Cc1nc(C)c(-c2ccc(SCc3ccccc3C)nn2)s1	n	x	13µM	n	n	u
COc1cccc2[nH]c3c(N4CCCC(C)C4)ncnc3c12 (stereo unspecified)	n	n	5.36µM	n	n	n
Cc1ccc(N(C)C(=O)N2CCN(S(=O)(=O)c3ccc4ccccc4c3)CC2)cc1	n	n	n	n	n	u
O=C(c1ccc(S(=O)(=O)Nc2ccc(F)cc2)cc1)N1CCN(c2ccccn2)CC1	n	n	n	n	n	16µM
Cc1cc(C(=O)CN2C(=O)NC(CC(C)C)C2=O)c(C)n1-c1ccccc1F (stereo unspecified)	u	n	13µM	1.1µM	2.2µM	u
O=C(Nc1nnc(-c2cc(Cl)ccc2Cl)o1)c1ccco1	u	x	6.01µM	n	n	u
COc1ccc(/C=N/Nc2snc(SC)c2C#N)cc1OC	n	u	2.1µM	2.8µM	2.8µM	u
CCN(C(=O)CN1C(=O)NC(c2ccccc2)(c2ccccc2)C1=O)c1ccccc1	n	x	n	n	n	n
COc1ccc(S(=O)(=O)N2CCSC2c2ccc(OC)c(OC)c2)cc1 (stereo unspecified)	n	n	n	n	n	23µM
CC(=O)N1CCN(c2ccc(NC(=O)c3cc4ccccc4o3)cc2)CC1	n	x	u	n	n	u
COc1ccc(-c2cc(N)n(S(=O)(=O)c3ccc(F)cc3)n2)cc1OC	n	n	n	n	n	5.8µM
COCCCn1c(SCC(=O)NC2CCCCC2)nc2ccccc2c1=O	n	x	n	n	n	n
CCCC(=O)N(CC(=O)Nc1sc(C)c(C)c1C(N)=O)Cc1ccccc1	n	x	n	n	n	u
O=C(Nc1ccc2c(c1)N(Cc1ccccc1)C(=O)c1ccccc1S2)NC1CC1	n	x	n	n	n	n
CCC1CCC(C(=O)NC(C(=O)NCCN(CC(C)C)CC(C)C)C(C)C)CC1 (stereo unspecified)	x	n	n	x	x	x
SMILES	ELG1 genotoxic	SMN2 splice enh	FLuc modulator	Rab9 prom act	NPC1 promoter act	ELG1 repair inh
Cc1cc(=O)[nH]c(N/N=C/c2ccccc2C(F)(F)F)n1	n	n	n	n	n	n
N#Cc1ccccc1NC(=S)NC(=O)c1cccs1	n	x	8.49µM	n	n	u
CC(C)NS(=O)(=O)c1ccc(OCC(=O)Nc2cccc(F)c2)cc1	n	n	n	n	n	n
CCCCCCN1C=C/C(=C\C=C(C#N)C#N)c2ccccc21	n	n	u	n	n	u
CCNC(=O)/C(C#N)=C/c1c(N2CCN(Cc3ccc4c(c3)OCO4)CC2)nc2c(C)cccn2c1=O	n	n	n	n	n	21µM
O=c1cc(-c2ccccc2)[nH]n1-c1nc2ccccc2s1	n	n	17µM	n	n	n
O=C(Nc1ccc(N2CCN(Cc3ccccc3)CC2)cc1)c1ncn[nH]1	n	n	n	n	n	n
O=C(/C=C/c1ccc(S(=O)(=O)NCc2ccco2)cc1)NCc1ccccc1Cl	n	x	n	n	n	n
